Compound activity (PubChem)
The list is not random: actives were taken first. Their share in the collection is about 2.1%.
FUS suppressor: rescues growth of FUS-expressing yeast; S. cerevisiae FUS-expressing, growth rescue, OD600, 24 h; Potency, µM (titrated, usually from 76.6 µM), hits mostly activators; 0.24% of 390,000 active; AID 1347120;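 also: plate controls were DMSO vehicle for no effect and reference control for full effect; nearly all actives have a fitted effect of over 55% in size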
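Toxicity suppression screen in FUS-yeast. Cells induced with 2% galactose, starting OD 0.005, treated 24hr at 30C with compounds at multiple final concentrations; growth by OD600.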
aSyn yeast inh: alpha-synuclein toxicity inhibition in yeast; Yeast expressing alpha-synuclein, growth rescue, BacTiter-Glo, 24 h; Potency, µM (doses to about 46.1 µM), without a hit: at the highest dose growth rescue (activation), hits mostly activators; 0.14% of 370,000 active; AID 652106; also: % of control where 0% means no effect; nearly all actives have a fitted effect of over 65% in size
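Readout is rescue of growth in alpha-synuclein-expressing yeast, so inhibitors of toxicity appear as activators. Growth after 24 hr at 30 deg C in galactose medium is quantified by luminescence.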
TDP-43 yeast inh: TDP-43 toxicity inhibition in yeast | 1.8% of 410,000 active | Potency, µM (top dose mostly 46.1 µM), for inactives: top-dose growth rescue (activation), actives largely listed as activators | AID 652104 | TDP-43 expressing yeast growth rescue, BacTiter-Glo, 24 h; also: % of control where 0% means no effect; nearly all actives have a fitted effect of over 50% in size
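Yeast cells expressing TDP-43 under galactose induction are exposed to compounds for 24 hr at 30 deg C. BacTiter-Glo luminescence measures growth, so protective compounds score as activators.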
Abeta yeast res: A-beta toxicity reversal in yeast. yeast expressing A-beta42, growth rescue, OD600, 48 h; response scale: 0% DMSO, 100% iron-clioquinol control. Potency, µM (highest dose often 46.1 µM), hits mostly activators. 0.063% of 410,000 active; also: nearly all actives have a fitted effect of over 55% in size
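Growth rescue measured by 600 nm absorbance after 48 h yeast culture at 30 C with compound. Values normalized between DMSO and an equimolar ferric chloride plus clioquinol control.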
Starred values were filed as active, the others as inactive; i = inactive; u = inconclusive; x = no result shown; ! = a repeat was not active; [ ] = another dose, or the depositor's remark. Calls follow the shape of the dose curve; as a rule, active = well fitted curve in the direction sought with a large enough effect; inconclusive = small, poorly fitted or top-dose-only effect, or another doubt; inactive = no such curve, though single readings can be large; an effect the other way counts as inactive or inconclusive. Potency is read from the fitted curve at half-maximal effect.

SMILES	FUS suppressor	aSyn yeast inh	TDP-43 yeast inh	Abeta yeast res
Cc1cc2nnn(-c3nnc(-c4ccccc4)c4ccccc34)c2cc1C	i	6.8%	-10.7%	i
COc1cccc(C(=O)N2CCC(c3nc4ccccc4s3)CC2)c1	i	x	0.0%	i
Cc1c(C(=O)Nc2ccccc2Br)oc2ccc(S(=O)(=O)N3CCCCCC3)cc12	i	x	-7.8%	i
O=C(c1ccc(F)cc1)N1CCN(S(=O)(=O)c2ccc3c(c2)OCCO3)CC1	i	-1.0%	8.7%	i
O=C(Nc1ccc(Br)cc1)c1ccc2ncsc2c1	i	-6.4%	3.16µM*	i
Nc1cc(=O)nc(SCC(=O)Nc2cccc(Cl)c2)n1CCc1ccccc1	i	0.0%	-0.6%	i
COc1cccc(CNC(=O)COc2ccc(C(=O)c3ccccc3)cc2)c1	i	-48.0%	35.5µM*	u
COc1ccccc1CNC(=O)NCCCN1CCN(c2ccc(F)cc2)CC1	i	x	x	x
S=c1nc(C23CC4CC(CC(C4)C2)C3)[nH][nH]1	i	-2.5%	11.2%	i
COc1ccc2c(c1)C(=O)CC(c1ccc3c(c1)OCCO3)O2 (centres undefined)	i	-8.5%	11.2µM*	i
O=C(NCC1CCN(C(=O)c2c(F)c(F)c(F)c(F)c2F)CC1)c1c(F)c(F)c(F)c(F)c1F	x	12.5%	12.6µM*	i
Clc1ccccc1-c1ccc(/C=N/n2cnnc2)o1	i	6.1%	11.2µM*	i
CC(C)CC(OC(=O)c1ccc(Cl)nc1)C(=O)NC1CCCC1 (centres undefined)	i	-4.9%	-17.7%	i
O=C1COc2ccccc2N1Cc1c(F)cccc1Cl	i	3.7%	11.2µM*	i
COc1cc(CNc2ncnc3c2ncn3[C@H]2CN(Cc3ccc(Cl)cc3)C[C@@H](CO)O2)cc(OC)c1OC	i	4.1%	24.4%	i
CC[C@]12c3[nH]c4cc(-c5ccco5)ccc4c3CCN1C(=O)[C@@H](CC(=O)NCCCN(C)C)C[C@@H]2C(=O)N1CCN(C(=O)c2ccco2)CC1	i	-3.4%	-1.1%	i
Cc1ccc(C)c(CN2CCCN(Cc3ccc(F)cc3)S2(=O)=O)c1	i	x	-10.6%	i
COc1cccc(-c2nnc(NC(=O)c3cccc(F)c3)o2)c1	i	12.8%	u	i
Cc1nc(N2CCOCC2)c2c(C(=O)N3CCN(c4cccc(C(F)(F)F)c4)CC3)c(C)oc2n1	i	x	u	i
COc1cccc(CNC(=O)C2CCN(S(=O)(=O)c3c(C)noc3/C=C/c3cccs3)CC2)c1	i	x	11.1%	i
Cc1ccc(C2=C(c3ccc([N+](=O)[O-])cc3)C(=O)OC2)cc1C	i	-4.2%	12.6µM*	i
O=C(c1ccoc1)N1CCN(c2cc(-c3ccco3)nc3cc(-c4ccccc4)nn23)CC1	u	-9.7%	20µM*	i
Cc1c(Cl)cccc1NC(=S)NC1CCCC1	i	-5.0%	20µM*	u
COc1cc(NC(=O)CSc2nc3nc(C)c(Cc4ccc(C)cc4)c(C)n3n2)cc(OC)c1	31.6µM*	x	20.4%	i
Cc1ccc(-c2nc(P(=O)(c3ccccc3)c3ccccc3)c(N3CCOCC3)o2)cc1	i	5.1%	-10.8%	i
SMILES	FUS suppressor	aSyn yeast inh	TDP-43 yeast inh	Abeta yeast res
CCOC(=O)c1cc(C)n(CCc2ccccc2)c1C	i	-8.9%	7.8%	i
O=c1oc2cc(Br)ccc2n1CSC1=NCCS1	i	-7.8%	12.6µM*	i
O=c1oc2ccccc2cc1-c1csc(NN=C2CCCCC2)n1	12.6µM*	2.7%	-10.1%	i
Cc1oc(-c2ccc(Cl)cc2)nc1CSCC(=O)NCc1ccccc1Cl	i	x	1.7%	i
Cn1nnnc1SCc1csc(C2C(C#N)=C(N)OC3=C2C(=O)CCC3)c1 (centres undefined)	i	2.6%	x	i
O=C(CN1CCN(c2ccc(F)cc2)CC1)Nc1ccc(S(=O)(=O)N2CCOCC2)cc1	i	-4.6%	-13.9%	i
COc1ccc2cc(C(=O)NCc3ccc4c(c3)CCN4C(=O)c3ccc(C)cc3)[nH]c2c1	i	x	4.8%	i
CCCC(=O)N/C(N)=N/c1nc2ccccc2o1	i	-17.6%	12.6µM*	i
O=C(c1cnn(-c2ccc(F)cc2)c1-n1cccc1)N1CCN(c2ccccc2)CC1	i	6.9%	14.1µM*	i
Nc1cccnc1Sc1cccc(Cl)c1	i	14.0%	17.8µM*	i
COc1ccccc1N1CCN(C(=O)CCSCc2ccccc2F)CC1	i	-0.4%	20µM*!	i
O=C(c1ccc2c(c1)CCN2S(=O)(=O)c1ccc(Cl)cc1)N1CCN(c2ccccc2F)CC1	u	x	14.6%	i
C=CCn1c(C)cc(C(=O)CSc2nnc(NCc3ccccc3)s2)c1C	i	1.6%	11.2µM*	u
COc1ccc(/C=C\c2onc(C)c2S(=O)(=O)N2CCC(C(=O)Nc3ccccc3OC)CC2)cc1	12.6µM*	x	-11.6%	i
CC1Cc2ccccc2N1C(=O)/C=C/c1cccc(F)c1 (centres undefined)	i	6.1%	20µM*	i
CCOc1ccccc1NC(=O)C(=O)NCCc1sc(-c2cccc(F)c2)nc1C	i	x	10.2%	i
Cc1nc(NC(C)c2ccccc2)c2c3c(sc2n1)CCC3 (centres undefined)	i	-9.8%	14.1µM*	i
CCOC(=O)Cc1csc(NC(=O)c2cccc(Cl)c2)n1	i	0.1%	u	i
COc1ccc(CCNc2ncnc3c2c(-c2ccccc2)cn3-c2ccc(Cl)cc2)cc1OC	14.1µM*	x	u	i
Cc1c(Cl)cccc1NC(=S)NCCc1ccc(Cl)cc1	i	10.5%	u	10µM*
Cc1ccc(Cl)cc1N1CCN(C(=O)c2cc3ccc4cccnc4c3[nH]2)CC1	i	x	20µM*	i
C=CCC[C@@H](Cc1ccc(F)cc1)C(=O)OC[C@@H](Cc1c[nH]c2ccccc12)NC(=O)[C@@H](CC=C)CC(=O)N[C@H](CO)Cc1ccccc1	25.1µM*	3.1%	9.1%	i
O=C(C(=O)N1CCN(C(=O)c2ccco2)CC1)c1ccccc1	i	0.9%	19.3%	i
COc1ccc(C2Nc3cccc(O)c3C(=O)N2Cc2ccccc2)cc1COc1ccc(NC(C)=O)cc1 (centres undefined)	11.2µM*	x	x	i
CC(C)CC(=O)Nc1nnc(CCc2ccccc2)s1	i	-0.9%	17.6%	i
SMILES	FUS suppressor	aSyn yeast inh	TDP-43 yeast inh	Abeta yeast res
Cc1ccc(C(=O)NCC(=O)N(C)Cc2ccc(Cl)cc2Cl)s1	i	19.1%	8.91µM*	i
Cc1cccc(C2C=C(c3ccc(F)cc3)Nc3nc4ccccc4n32)c1 (centres undefined)	i	x	31.6µM*	i
Cc1cc(SCC(=O)N2CCN(C(=O)c3ccco3)CC2)c(C)cc1Br	i	-6.0%[1.84 µM]	25.1µM*	i
Cc1[nH]c2ccc(C(=O)N3CCN(c4cccc(Cl)c4)CC3)cc2c1C	u	20µM*	u	i
Cc1ccc(NC(=O)Cn2nnc(C(=O)NCCc3ccccc3)c2N)cc1	i	x	13.4%	i
O=C(Nc1cccn(Cc2c(Cl)cccc2Cl)c1=O)C1CC1	i	-15.4%	u	i
